Compound activity: PubChem, National Center for Advancing Translational Sciences (NCATS)
A selection: hits, their analogues and other compounds. The true share with any hit is near 19%.
TDP1 cell noCPT = qHTS for Inhibitors of human tyrosyl-DNA phosphodiesterase 1 (TDP1): qHTS in cells in absence of CPT | AID 686978, 2013 | DT40 Tdp1-/- hTDP1 cells, no CPT, ATP luminescence, 48 h | Potency, µM (top dose mostly 46.2 µM), for the others: at the top dose activity change, negative = growth inhibition, hits mostly inhibitors | 420,000 tested, 15% active; note: potency is the fitted concentration of half-maximal effect; nearly all actives have a fitted effect of over 55% in size
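Growth of hTDP1-complemented DT40 Tdp1-knockout cells is measured by ATP luminescence after at least 48 hr compound exposure at 37 °C, with DMSO substituting for the 20 nM CPT used in the parallel screen.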
HT1080 IDH1KD tx = HT-1080 IDH1 knockdown cell toxicity (counter line). HT-1080 IDH1 knockdown viability, ATP luminescence, 48 h. Potency, µM (titrated, usually from 46.1 µM), for the others: at the top dose activity, negative = toxicity, actives largely listed as cytotoxic. 360,000 tested, 2% active. AID 686971;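 note: potency is the fitted concentration of half-maximal effect; 0% = DMSO wells and -100% = cell-free medium wells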
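CellTiter-Glo luminescence after 48 h compound exposure at 37 degrees C of IDH1-knockdown HT-1080 cells in 5% FBS RPMI. %Activity scaled between DMSO wells and cell-free media wells, with curves fitted and assigned curve classes.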
DT40 TDP1 CPT = DT40-hTDP1 cell growth loss with CPT; 420,000 tested, 12% active; chicken DT40 Tdp1-/-;hTDP1 cells + 20 nM CPT, ATP luminescence, 48 h; Potency, µM (top dose mostly 46.2 µM), for inactives: at the top dose activity change, negative = growth inhibition, most hits filed as inhibitors; note: potency is the fitted concentration of half-maximal effect; nearly all actives have a fitted effect of over 55% in size
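Chicken DT40 Tdp1-/- cells stably complemented with human TDP1 were seeded at 400 cells/well in medium containing 20 nM camptothecin, exposed to pin-transferred compounds, and grown at 37 °C for at least 48 hr. Viability was read as ATP luminescence.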
HT1080-NT tox = kills 2HG-producing HT-1080-NT fibrosarcoma cells. Potency, µM (series often up to 46.1 µM), for inactives: at the highest dose activity, negative = less viability, usual class: cytotoxic. HT-1080-NT fibrosarcoma viability, CellTiter-Glo ATP luminescence, 48 h. 360,000 tested, 1.6% active;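 note: NT is the 2HG producing partner of a matched IDH1 knockdown line; potency is the fitted concentration of half-maximal effect; 0% = DMSO-treated cells and -100% = media-only wells without cells; nearly all actives have a fitted effect of over 55% in size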
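A 48-hour cytotoxicity screen used HT-1080-NT cells plated 2 hours before compound delivery. ATP-based CellTiter-Glo luminescence measured viability, normalized to DMSO and no-cell controls.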
IL1B secr inh = inflammasome signaling inhibition, IL-1 beta readout; 360,000 tested, 4.7% active; THP-1 LPS/ATP IL-1B secretion, AlphaLISA, 16 h; stronger effect = lower value; activity change, % at 57.5 µM; AID 743279; in the data active = activity change below about -50%; inconclusive = mostly about -30% to -49%
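Secreted IL-1B measured by AlphaLISA bead assay after 16 h compound exposure of THP-1 cells; compounds (final up to 57.5 uM) added 1 h before LPS (250 ng/mL) and ATP (1.25 mM) stimulation; lower signal means less secretion.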
Numbers without * were called inactive; ? = inconclusive; nt = no result shown; [ ] = remark or other dose. Unless noted, calls come from the whole dose curve; as a rule, active = well fitted curve in the direction sought with a large enough effect; inconclusive = small, poorly fitted or top-dose-only effect, or another doubt; inactive = no such curve, though single readings can be large; an effect the other way counts as inactive or inconclusive. Unless noted, % is set by controls: 0 for no effect and ±100 for the full control effect.

SMILES	TDP1 cell noCPT	HT1080 IDH1KD tx	DT40 TDP1 CPT	HT1080-NT tox	IL1B secr inh
CCC(=O)N1CCN(c2ccc(NC(=O)c3ccc(C#N)cc3F)cc2Cl)CC1	?	5%	?	0%	25
CCN(CC)CCNC(=O)CSc1c2c(nc3cc(Cl)ccc13)CCCC2	?	?	?	?	-104*
Nc1ccc(C(=O)N(CCO)CCO)cc1	7%	3%	8%	0%	0
Cc1ccc(Cl)cc1NC(=O)Nc1cn(CC(C)C)c(=O)c2ccccc12	10%	nt	-3%	nt	nt
CCCOc1ccc(F)cc1-c1cc(C(=O)NCc2cccc(C(F)(F)F)c2)[nH]n1	18µM*	?	21µM*	?	-25
CCS(=O)(=O)N1CCN(Cc2c[nH]c3ccccc23)CC1	-29%	7%	?	3%	30
C[C@H]1CN=C2N(CCNC(=O)CCC3CCCCC3)[C@H](Cc3ccc(O)cc3)CN21	?	-2%	?	-3%	-11
CCc1nc2c(OCc3ccc(OC)cc3)cccn2c1N(C)C(=O)C(C)C	?	0%	?	0%	7
COCCN(C(=O)COC(=O)c1ccc(C)s1)c1c(N)n(Cc2ccccc2)c(=O)[nH]c1=O	12%	11%	1%	4%	5
CC(C)Oc1nc(-c2ccccc2Cl)nc2ccccc12	15µM*	?	?	-16%	32
COc1ccc(CCNC(=S)N2CCN(S(=O)(=O)c3ccccc3)CC2)cc1	?	2%	?	5%	0
CC(=O)c1c(O)c(C)c(O)c2c1OC1=CC(=O)C(C(C)=O)C(=O)C12C (centres undefined)	0%	nt	3%	nt	nt
O=[N+]([O-])c1cc2c(c([N+](=O)[O-])c1)Nc1ccccc1O2	7.3µM*	-4%	12µM*	?	?
C#CCOCCOCCOCCNc1nc(N2CCOCC2)nc(N2CCN(C(=O)[C@H](C)n3cc(CCC(=O)O)nn3)CC2)n1	-2%	9%	8%	18%	17
Cc1ccc2ccccc2c1C(O)c1ncc(-c2ccccc2F)[nH]1 (centres undefined)	-27%	-14%	?	-26%	21
O=C(c1ccccc1)n1c(=O)c(F)cn(COCCBr)c1=O	-11%	3%	5%	5%	13
Cc1ccc(N(C(=O)c2snc(C(N)=O)c2N)C(C(=O)NC2CCCC2)c2ccco2)cc1 (centres undefined)	?	-12%	?	-14%	-7
Oc1ccc(C[C@H]2CNCCN2CCc2cccc3ccccc23)cc1	?	-11%	?	-25%	-29
Clc1ccc2nc(NCc3ccccc3)c3nncn3c2c1	-11%	nt	11%	nt	nt
CC(=O)c1ccc(S(=O)(=O)N(Cc2cc3cc4c(cc3[nH]c2=O)OCCO4)CC2CCCO2)cc1 (centres undefined)	11µM*	13%	-29%	0%	-11
O=C1c2[nH]nc(-c3ccccc3O)c2C(c2cccc(Cl)c2)N1CC1CCCO1 (centres undefined)	18µM*	?	?	-28%	-9
CCOC(=O)c1c(NC(=O)OC)sc(C(=O)N(C)C)c1C	-20%	8%	-13%	18%	-2
OCC1(Cc2cccc(C(F)(F)F)c2)CCN(Cc2cc(F)cc(F)c2)CC1	?	?	?	18µM*	-77*
COc1cccc(-n2cc(CN(C)Cc3nc(Cc4cccc(F)c4)no3)cn2)c1	-29%	-2%	?	-1%	-25
COc1cc(CN2CCC(Cc3ccccc3)CC2)c([N+](=O)[O-])cc1OC	?	-22%	21µM*	-13%	-7
SMILES	TDP1 cell noCPT	HT1080 IDH1KD tx	DT40 TDP1 CPT	HT1080-NT tox	IL1B secr inh
CN1CCN(CC(=O)c2cc(C(C)(C)C)c(O)c(C(C)(C)C)c2)CC1	-29%	-20%	?	-11%	-24
CSCCC(NS(=O)(=O)c1ccc(C)cc1)C(=O)NCC(C)(C)N1CCOCC1 (centres undefined)	1%	9%	5%	-1%	-5
CC1CCC(NC(=O)c2nc(Cn3ccc([N+](=O)[O-])n3)no2)CC1 (centres undefined)	-29%	1%	-6%	4%	34
CCc1ccc(-c2cn(-c3nc(C)cc(C)n3)c(=N)o2)cc1	?	-13%	?	-29%	-59*
O=C(/C=C/c1ccccc1)NC(NC(=S)Nc1ccc(Cl)cc1)C(Cl)(Cl)Cl (centres undefined)	5.2µM*	18µM*	16µM*	?	?
COc1ccc(/C=N/Nc2cc(C)nc3ccccc23)cc1	?	?	?	18µM*	-107*
CC(C)(C)OC(=O)N1CCC(c2c(C(=O)Nc3ccc4c(c3)OCCO4)cnn2-c2ccc(F)cc2)CC1	18µM*	nt	?	nt	nt
O=C(O)CSc1nnc(CSc2nc3ccccc3s2)n1-c1ccccc1	-10%	11%	-11%	14%	0
COc1cc(-c2nc3ccccn3c2NCC2CCCO2)ccc1O (centres undefined)	?	-6%	?	6%	-3
CN(C)CCNS(=O)(=O)c1ccc(N2CCN(c3ccc(F)cc3)CC2)c([N+](=O)[O-])c1	13µM*	18µM*	13µM*	?	-73*
CC1N(C)c2cc(NC(=O)c3cccs3)c(P(=O)(Nc3ccc([N+](=O)[O-])cc3)N3CCOCC3)cc2C1(C)C (centres undefined)	18µM*	-27%	?	-15%	-58*
CCOC(=O)C(C)Sc1ncc(-c2ccc(Cl)cc2)cn1 (centres undefined)	-12%	-8%	4.6µM*	-6%	-18
CCOc1ccccc1N(CC(=O)Nc1ccc(OC)cc1)S(=O)(=O)c1ccccc1	?	-2%	?	-3%	10
Cc1ccc2oc(=O)c3cc(C(=O)N(Cc4ccccc4)C(C)C)sc3c2c1	21µM*	nt	18µM*	nt	nt
COC(C)(C)CCCC(C)C/C=C/C(C)=C/C(=O)O (centres undefined)	-23%	nt	-6%	nt	nt
COc1ccc(C(=O)Nc2scc(-c3ccc(Cl)cc3Cl)c2C(N)=O)cc1	15µM*	1%	?	12%	?
